From PubChem BioAssay (NCI)
About 79,000 compounds went through this panel and 15% of them were active in at least one assay; those are over-represented in the sample as a whole. Active and inactive are the calls of the source. No stated cut-off is given here; in the data, active means growth inhibition above about 70%; inactive means the rest.

Experiments:
[1] = NCI Yeast Anticancer Drug Screen. Data for the wt1 strain (AID 149);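 further: 0% = growth of vehicle-treated wt1 cultures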; settings: S. cerevisiae wt1 strain (SPY 50644) growth inhibition, hits give high values
Outline: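 The wt1 strain was treated with compounds, and growth was compared with vehicle-treated cultures to give inhibition.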

[2] = NCI Yeast Anticancer Drug Screen. Data for the rad50EPP+ strain (AID 151);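 further: 0% = growth of vehicle-treated control cultures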; settings: S. cerevisiae rad50 mutant strain, hits give high values
Outline: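 Measured: growth inhibition of rad50EPP+ yeast. Reference: vehicle-treated controls. Screen uses strains with defined genetic alterations in DNA damage repair or cell cycle control.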

[3] = NCI Yeast Anticancer Drug Screen. Data for the mgt1 strain (AID 153); settings: S. cerevisiae mgt1 mutant growth inhibition, hits give high values
Outline: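 Compounds were applied to mgt1 mutant yeast, and growth was then compared against vehicle-treated control cultures to give percent inhibition.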

[4] = NCI Yeast Anticancer Drug Screen. Data for the rad50 strain (AID 155);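 further: 0% = growth of vehicle-only cultures of the same strain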; settings: S. cerevisiae rad50 strain growth inhibition, hits give high values
Outline: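 Cells are treated with compound, grown, and their growth is then scored against vehicle-only cultures of the same repair-deficient yeast strain.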

[5] = NCI Yeast Anticancer Drug Screen. Data for the mec2-1 strain (AID 157); settings: S. cerevisiae mec2-1 strain, hits give high values
Outline: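 Compounds were applied to mec2-1 yeast cells. Their growth was then compared with that of vehicle-treated cultures to give growth inhibition.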

[6] = NCI Yeast Anticancer Drug Screen. Data for the rad14 strain (AID 159);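 further: 0% = growth of vehicle-treated control cultures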; settings: S. cerevisiae rad14 strain growth inhibition, hits give high values
Outline: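 Readout: yeast growth inhibition, referenced to vehicle-only cultures. Strain bears a defined alteration in DNA damage repair.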

[7] = NCI Yeast Anticancer Drug Screen. Data for the sgs1 mgt1 strain (AID 161);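 further: 0% = growth of cultures given vehicle only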; settings: S. cerevisiae sgs1 mgt1 strain, hits give high values
Outline: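 Compounds are added to genetically altered yeast, and growth is compared with cultures given vehicle alone to give percent inhibition.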

[8] = NCI Yeast Anticancer Drug Screen. Data for the CLN2oe strain (AID 163);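 further: 0% = growth of vehicle-only control cultures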; settings: S. cerevisiae CLN2oe strain, hits give high values
Outline: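 Cells of an engineered yeast line with disturbed cell-cycle regulation are treated with compound. Inhibition of growth is then calculated relative to the vehicle-treated reference.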

[9] = NCI Yeast Anticancer Drug Screen. Data for the cln2 rad14 strain (AID 165);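 further: 0% = growth equal to vehicle treated cultures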; settings: S. cerevisiae cln2 rad14 strain, hits give high values
Outline: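 Strain: cln2 rad14 yeast, altered in cell cycle control and DNA damage repair. Read-out: growth inhibition vs vehicle.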

[10] = NCI Yeast Anticancer Drug Screen. Data for the bub3 strain (AID 167); settings: S. cerevisiae bub3 mutant strain, hits give high values
Outline: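 Part of a panel of yeast mutants defective in DNA damage repair or cell cycle regulation. Each strain is grown with compound, and inhibition is calculated relative to solvent-treated cultures.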

[11] = NCI Yeast Anticancer Drug Screen. Data for the wt2 strain (AID 169);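 further: 0% = growth of vehicle-treated yeast cultures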; settings: S. cerevisiae wt2 strain growth inhibition, hits give high values
Outline: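 Growth of compound-treated yeast is measured and expressed as inhibition relative to vehicle-only controls.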

[12] = NCI Yeast Anticancer Drug Screen. Data for the mlh1 strain (AID 171);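 further: 0% = growth of vehicle-treated control cultures of the same strain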; settings: S. cerevisiae mlh1 strain growth inhibition, hits give high values
Outline: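 Test agents were incubated with yeast bearing a defined DNA damage repair or cell cycle control alteration; values are growth inhibition normalised to vehicle-treated cultures.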

[13] = NCI Yeast Anticancer Drug Screen. Data for the mlh1 rad18 strain (AID 175); settings: S. cerevisiae mlh1 rad18 strain growth inhibition, hits give high values
Outline: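 A repair-deficient yeast strain is exposed to test compound, and growth is scored relative to vehicle-treated controls.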

[14] = NCI Yeast Anticancer Drug Screen. Data for the rad18 strain (AID 177); settings: S. cerevisiae rad18 mutant growth inhibition, hits give high values
Outline: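 DNA-repair-defective yeast; compound treatment; growth inhibition scored against vehicle.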

[15] = NCI Yeast Anticancer Drug Screen. Data for the rad52 strain (AID 147);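 further: 0% = growth of vehicle-treated control cultures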; settings: S. cerevisiae rad52 mutant growth inhibition, hits give high values
Outline: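 Growth of repair-deficient yeast cells was compared between compound-treated and vehicle-treated cultures to give percent inhibition.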

[16] = at 5.0 µM (retest, dose inferred, filed as 0.5)
[17] = at 50.0 µM (retest, dose inferred, filed as 5.0)

Measured: growth inhibition

CCNC(=O)OCC1C2=C(C(=O)C(C)=C(N)C2=O)N2CC3C(N3C)C12OC (stereo not drawn)
inactive: [1]; at 1.2 µM -19% | [1]; at 3.7 µM -16% | [1]; at 11.0 µM -4% | [1]; at 33.0 µM 23% | [1]; at 100.0 µM 67% | [2]; at 1.2 µM 6% | [2]; at 3.7 µM -12% | [2]; at 11.0 µM -6% | [2]; at 33.0 µM 13% | [2]; at 100.0 µM 41% | [3]; at 1.2 µM 2% | [3]; at 3.7 µM 2% | [3]; at 11.0 µM 21% | [3]; at 33.0 µM 37% | [4]; at 1.2 µM 14% | [4]; at 3.7 µM 15% | [4]; [16] 34% | [4]; at 11.0 µM 19% | [4]; at 33.0 µM 57% | [4]; at 50.0 µM 58% | [5]; at 1.2 µM 9% | [5]; at 3.7 µM 13% | [5]; [16] 23% | [5]; at 11.0 µM 18% | [5]; at 33.0 µM 58% | [5]; at 50.0 µM 63.6% | [6]; at 1.2 µM -9% | [6]; at 3.7 µM -5% | [6]; at 11.0 µM 8% | [6]; at 33.0 µM 45% | [7]; [16] 23% | [7]; [17] 68% | [7]; at 50.0 µM 47.6% | [8]; at 1.2 µM 4% | [8]; at 3.7 µM 4% | [8]; at 11.0 µM 19% | [8]; at 33.0 µM 41% | [9]; [16] 14% | [9]; [17] 50% | [9]; at 50.0 µM 44.7% | [10]; at 1.2 µM 13% | [10]; at 3.7 µM 9% | [10]; [16] 21% | [10]; at 11.0 µM 10% | [10]; at 33.0 µM 36% | [10]; [17] 50% | [10]; at 50.0 µM 21.8% | [11]; at 1.2 µM -37% | [11]; at 3.7 µM -32% | [11]; at 11.0 µM -28% | [11]; at 33.0 µM 6% | [11]; at 100.0 µM 34% | [12]; at 1.2 µM 15% | [12]; at 3.7 µM 18% | [12]; at 11.0 µM 32% | [12]; at 33.0 µM 56% | [14]; at 1.2 µM 13% | [14]; at 3.7 µM 40%
active: [3]; at 100.0 µM 74% | [4]; [17] 70% | [4]; at 100.0 µM 78% | [5]; [17] 71% | [5]; at 100.0 µM 87% | [6]; at 100.0 µM 78% | [8]; at 100.0 µM 80% | [10]; at 100.0 µM 71% | [12]; at 100.0 µM 84% | [13]; [16] 73% | [13]; [17] 92% | [13]; at 50.0 µM 70.8% | [14]; at 11.0 µM 72% | [14]; at 33.0 µM 89% | [14]; at 100.0 µM 91%

[N-]=[N+]=C1C(Cl)=C(Cl)C(Cl)=C1Cl
inactive: [15]; at 1.2 µM -1% | [15]; at 3.7 µM 17% | [15]; at 11.0 µM 63% | [2]; at 1.2 µM 1% | [2]; at 3.7 µM 6% | [2]; at 11.0 µM 32% | [3]; at 1.2 µM -1% | [3]; at 3.7 µM -1% | [3]; at 11.0 µM 46% | [4]; at 1.2 µM 6% | [4]; at 3.7 µM 8% | [4]; [16] 62% | [4]; at 11.0 µM 65% | [5]; at 1.2 µM 1% | [5]; at 3.7 µM 2% | [5]; [16] 15% | [5]; at 11.0 µM 59% | [6]; at 1.2 µM 1% | [6]; at 3.7 µM 5% | [6]; at 11.0 µM 44% | [7]; [16] 20% | [8]; at 1.2 µM -2% | [8]; at 3.7 µM 2% | [8]; at 11.0 µM 50% | [9]; [16] -6% | [10]; at 1.2 µM -8% | [10]; at 3.7 µM 1% | [10]; [16] 11% | [10]; at 11.0 µM 62% | [11]; at 1.2 µM 0% | [11]; at 3.7 µM 0% | [11]; at 11.0 µM 48%
active: [15]; at 33.0 µM 99% | [15]; at 100.0 µM 99% | [2]; at 33.0 µM 83% | [2]; at 100.0 µM 98% | [3]; at 33.0 µM 95% | [3]; at 100.0 µM 99% | [4]; at 33.0 µM 99% | [4]; [17] 96% | [4]; at 50.0 µM 99% | [4]; at 100.0 µM 99% | [5]; at 33.0 µM 99% | [5]; [17] 98% | [5]; at 50.0 µM 99.5% | [5]; at 100.0 µM 99% | [6]; at 33.0 µM 99% | [6]; at 100.0 µM 99% | [7]; [17] 95% | [7]; at 50.0 µM 99.2% | [8]; at 33.0 µM 99% | [8]; at 100.0 µM 99% | [9]; [17] 97% | [9]; at 50.0 µM 98.8% | [10]; at 33.0 µM 98% | [10]; [17] 97% | [10]; at 50.0 µM 99% | [10]; at 100.0 µM 99% | [11]; at 33.0 µM 99% | [11]; at 100.0 µM 99%
